Laboratory results taken from PubChem BioAssay (EPA / NIEHS).
The source made the active and inactive calls. Rule for the calls: active = hit-call score of the fitted dose curve at least 0.9, where 1 is the maximum; inactive = score below 0.9.

Legend:
[1] = read-out: urokinase plasminogen activator (uPA), PLAU (gene 5328); experiment: BSK_KF3CT_uPA: BioMAP Diversity Plus: KF3CT Assay for urokinase plasminogen activator (uPA) Biomarker Activity (AID 2283075); conditions: primary human keratinocytes with fibroblasts; actives raise or lower the signal
How it was run: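 Values derive from bidirectional fitting against DMSO controls. Keratinocyte/foreskin fibroblast co-cultures received chemical; 24 h later uPA was detected by ELISA, with SRB total-protein staining in parallel wells for overt cytotoxicity.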

[2] = read-out: CD40, CD40 (gene 958); experiment: BSK_LPS_CD40: BioMAP Diversity Plus: LPS Assay for CD40 Biomarker Activity (AID 2283076); conditions: primary human HUVEC with PBMC; actives raise or lower the signal
How it was run: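 HUVEC plus PBMC co-culture stimulated with LPS; CD40 quantified by ELISA 24 h after compound dosing. Fitting was bidirectional relative to DMSO. SRB staining of parallel cultures flagged overt cytotoxicity.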

[3] = read-out: E-selectin (Homo sapiens) (UniProt P16581); experiment: BSK_LPS_Eselectin: BioMAP Diversity Plus: LPS Assay for Eselectin Biomarker Activity (AID 2283077); conditions: primary human HUVEC with PBMC; actives raise or lower the signal
How it was run: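 Human umbilical vein endothelial cells co-cultured with PBMC under LPS stimulation; cell-surface E-selectin measured by ELISA 24 h after dosing. Change in either direction versus DMSO, with SRB total-protein staining in parallel cultures for cytotoxicity.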

[4] = read-out: Interleukin-8 (IL8), CXCL8 (gene 3576); experiment: BSK_LPS_IL8: BioMAP Diversity Plus: LPS Assay for Interleukin-8 (IL8) Biomarker Activity (AID 2283078); conditions: primary human HUVEC with PBMC; actives raise or lower the signal
How it was run: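 Human umbilical vein endothelial cells co-cultured with PBMC, LPS-stimulated, exposed to compound for 24 h. IL-8 quantified by ELISA; fitted in both directions against DMSO, with SRB total-protein staining of parallel cultures for cytotoxicity.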

[5] = BSK_LPS_SRB: Viability Assessment in the BioMAP Diversity Plus: LPS Assay (AID 2283079); conditions: primary human HUVEC with PBMC;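 note: total protein by sulforhodamine B absorbance as a cytotoxicity measure; measured one day after compound addition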
How it was run: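 Co-culture of human umbilical vein endothelial cells and PBMC, read 24 h after dosing. Total protein by 0.1% SRB staining after 10% TCA fixation, absorbance at 560 nm; bidirectional fit against DMSO.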

[6] = read-out: Interleukin-1 alpha (IL1a), IL1A (gene 3552); experiment: BSK_LPS_IL1a: BioMAP Diversity Plus: LPS Assay for Interleukin-1 alpha (IL1a) Biomarker Activity (AID 2283080); conditions: primary human HUVEC with PBMC; actives raise or lower the signal
How it was run: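 Human umbilical vein endothelial cells co-cultured with PBMC and stimulated with LPS; IL-1a measured by ELISA 24 h after dosing. Bidirectional fitting against DMSO; cytotoxicity checked by SRB staining in parallel cultures.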

[7] = read-out: Monocyte Chemoattractant Protein-1 (MCP1), CCL2 (gene 6347); experiment: BSK_LPS_MCP1: BioMAP Diversity Plus: LPS Assay for Monocyte Chemoattractant Protein-1 (MCP1) Biomarker Activity (AID 2283081); conditions: primary human HUVEC with PBMC; actives raise or lower the signal;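 for AC50: secreted MCP-1 protein quantified by ELISA in culture supernatant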
How it was run: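 Human umbilical vein endothelial cells co-cultured with PBMC, LPS-stimulated; secreted MCP-1 measured by ELISA 24 h after compound addition. Bidirectional curve fitting against DMSO baseline; SRB total-protein staining in parallel cultures for cytotoxicity.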

[8] = BSK_LPS_PGE2: BioMAP Diversity Plus: LPS Assay for Prostaglandin E2 (PGE2) Biomarker Activity (AID 2283082); conditions: primary human HUVEC with PBMC; actives raise or lower the signal;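 for AC50: secreted prostaglandin E2 measured by ELISA in LPS-stimulated co-culture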
How it was run: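 Compounds were added to the LPS co-culture of endothelium and PBMC, and PGE2 was measured by ELISA after 24 h. Responses in either direction were fitted with DMSO as baseline.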

[9] = read-out: Macrophage colony-stimulating factor (MCSF), CSF1 (gene 1435); experiment: BSK_LPS_MCSF: BioMAP Diversity Plus: LPS Assay for Macrophage colony-stimulating factor (MCSF) Biomarker Activity (AID 2283083); conditions: primary human HUVEC with PBMC; actives raise or lower the signal
How it was run: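 HUVEC–PBMC co-culture, M-CSF measured by ELISA 24 h after chemical dosing. Fitted in both directions relative to DMSO as negative control; overt cytotoxicity assessed by SRB total-protein staining in parallel cultures.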

[10] = read-out: Tumor necrosis factor (Homo sapiens) (UniProt P01375); experiment: BSK_LPS_TNFa: BioMAP Diversity Plus: LPS Assay for Tumour Necrosis Factor alpha (TNFa) Biomarker Activity (AID 2283085); conditions: primary human HUVEC with PBMC; actives raise or lower the signal;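 for AC50: TNFa protein level quantified by ELISA in the co-culture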
How it was run: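 Cells (umbilical vein endothelium plus peripheral blood mononuclear cells) were dosed with chemical, incubated 24 h, then TNFa was quantified by ELISA; values derive from bidirectional fitting with DMSO as baseline.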

[11] = read-out: Vascular cell adhesion molecule 1 (VCAM1), VCAM1 (gene 7412); experiment: BSK_LPS_VCAM1: BioMAP Diversity Plus: LPS Assay for Vascular cell adhesion molecule 1 (VCAM1) Biomarker Activity (AID 2283086); conditions: primary human HUVEC with PBMC; actives raise or lower the signal
How it was run: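 Cells are dosed in an LPS-stimulated endothelial/mononuclear co-culture and, after 24 h, VCAM-1 is quantified by ELISA. Activity in either direction is fitted relative to the DMSO negative control.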

[12] = read-out: CD38, CD38 (gene 952); experiment: BSK_SAg_CD38: BioMAP Diversity Plus: SAg Assay for CD38 Biomarker Activity (AID 2283087); conditions: primary human HUVEC with PBMC; actives raise or lower the signal
How it was run: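 CD38 quantified by ELISA (fluorescence) in a superantigen-activated endothelial cell–PBMC co-culture at 24 h post-dose. Activity fitted in both directions relative to DMSO; parallel SRB and Alamar Blue cytotoxicity read-outs.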

[13] = read-out: CD69, CD69 (gene 969); experiment: BSK_SAg_CD69: BioMAP Diversity Plus: SAg Assay for CD69 Biomarker Activity (AID 2283089); conditions: primary human HUVEC with PBMC; actives raise or lower the signal;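 for AC50: cell surface CD69 protein quantified by ELISA with fluorescence detection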
How it was run: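 HUVEC co-cultured with PBMC were dosed with chemical, and CD69 was measured by ELISA with fluorescence read-out 24 h later. Bidirectional curve fitting used DMSO as negative control and activity baseline.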

[14] = read-out: Monocyte Chemoattractant Protein-1 (MCP1), CCL2 (gene 6347); experiment: BSK_SAg_MCP1: BioMAP Diversity Plus: SAg Assay for Monocyte Chemoattractant Protein-1 (MCP1) Biomarker Activity (AID 2283090); conditions: primary human HUVEC with PBMC; actives raise or lower the signal
How it was run: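 Values derive from bidirectional fitting of ELISA-measured MCP1 against DMSO controls. Readings were taken 24 h after dosing human vascular endothelial cells co-cultured with peripheral blood mononuclear cells under superantigen stimulation.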

[15] = read-out: Monokine induced gamma interferon (MIG), CXCL9 (gene 4283); experiment: BSK_SAg_MIG: BioMAP Diversity Plus: SAg Assay for Monokine induced gamma interferon (MIG) Biomarker Activity (AID 2283092); conditions: primary human HUVEC with PBMC; actives raise or lower the signal
How it was run: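 HUVEC plus human PBMC co-culture, chemicals dosed and MIG (CXCL9) quantified by ELISA at 24 h. Bidirectional curve fitting against DMSO as negative control and baseline, so both gain and loss of signal count as activity.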

[16] = BSK_SAg_PBMCCytotoxicity: PBMC Cytotoxicity Assessment in the BioMAP Diversity Plus: SAg Assay (AID 2283093); conditions: primary human HUVEC with PBMC;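 note: PBMC viability measured as Alamar Blue reduction fluorescence at 546/580 nm; fitted both ways against DMSO so a hit may be loss or gain of signal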;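 for AC50: PBMC superantigen activated with SEB plus TSST-1 one hour after compound addition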
How it was run: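 Alamar Blue reduction (6 h, 546/580 nm) reports PBMC cytotoxicity after 90 h superantigen activation (SEB, TSST-1; 20 ng/mL final each) with 1 h compound pre-treatment. Gain or loss of signal fitted versus DMSO.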

[17] = read-out: Interleukin-8 (IL8), CXCL8 (gene 3576); experiment: BSK_SAg_IL8: BioMAP Diversity Plus: SAg Assay for Interleukin-8 (IL8) Biomarker Activity (AID 2283094); conditions: primary human HUVEC with PBMC; actives raise or lower the signal
How it was run: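 Chemicals were dosed onto a human endothelial–PBMC co-culture, and IL-8 was quantified by ELISA after 24 h. Both increases and decreases were fitted relative to DMSO.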

[18] = BSK_SAg_Proliferation: Cell Proliferation Assessment in the BioMAP Diversity Plus: SAg Assay (AID 2283095); conditions: primary human HUVEC with PBMC;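 note: relative cell number as total protein by SRB absorbance in sub-confluent culture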
How it was run: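 Absorbance of sulforhodamine B at 560 nm reports total protein in a human vascular endothelial/PBMC co-culture after 96 h chemical exposure. Gain or loss of signal is fitted in both directions against DMSO.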

[19] = BSK_SAg_SRB: Viability Assessment in the BioMAP Diversity Plus: SAg Assay (AID 2283096); conditions: primary human HUVEC with PBMC;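 note: cells read one day after compound addition; hits may be either gain or loss of signal compared with DMSO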
How it was run: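 This overt-cytotoxicity endpoint quantifies protein in human endothelial/PBMC co-cultures at 24 h using SRB absorbance (560 nm) after trichloroacetic acid fixation. Values reflect signal change from the DMSO negative control, fitted bidirectionally.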

Measured: AC50

Tumor necrosis factor (Homo sapiens), sequence (P01375 whole entry, looked up): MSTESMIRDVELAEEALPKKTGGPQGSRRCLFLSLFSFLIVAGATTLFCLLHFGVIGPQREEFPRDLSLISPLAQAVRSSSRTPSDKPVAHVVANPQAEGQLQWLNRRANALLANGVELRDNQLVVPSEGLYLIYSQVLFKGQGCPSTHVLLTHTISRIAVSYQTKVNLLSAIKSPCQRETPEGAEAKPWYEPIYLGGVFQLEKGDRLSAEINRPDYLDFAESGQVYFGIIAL
E-selectin (Homo sapiens), sequence (P16581 whole entry, looked up): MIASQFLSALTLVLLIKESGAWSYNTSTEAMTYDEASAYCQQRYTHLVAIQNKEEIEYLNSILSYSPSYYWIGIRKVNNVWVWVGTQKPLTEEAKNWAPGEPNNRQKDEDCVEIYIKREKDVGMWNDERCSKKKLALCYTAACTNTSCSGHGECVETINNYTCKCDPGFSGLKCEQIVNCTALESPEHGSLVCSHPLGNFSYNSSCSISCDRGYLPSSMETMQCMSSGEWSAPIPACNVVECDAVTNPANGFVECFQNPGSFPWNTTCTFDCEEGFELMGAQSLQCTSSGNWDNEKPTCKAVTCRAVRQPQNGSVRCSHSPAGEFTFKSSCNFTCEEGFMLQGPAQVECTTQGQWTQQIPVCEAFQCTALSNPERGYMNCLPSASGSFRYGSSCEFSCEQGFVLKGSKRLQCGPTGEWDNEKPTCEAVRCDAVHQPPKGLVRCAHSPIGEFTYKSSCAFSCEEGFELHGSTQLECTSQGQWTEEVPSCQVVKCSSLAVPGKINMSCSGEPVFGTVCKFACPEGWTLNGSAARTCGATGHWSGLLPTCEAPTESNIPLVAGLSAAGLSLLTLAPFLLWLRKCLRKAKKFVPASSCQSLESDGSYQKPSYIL

CCCCC(CC)COCC1CO1 (centres undefined)
inactive: all assays above

C=CCOCC(O)CCl (centres undefined)
inactive: all assays above

CCCCC/C=C\C/C=C\CCCCCCCC(=O)OC
active: [1] 30.8 µM | [2] 20 µM | [3] 36.5 µM | [4] 29.5 µM | [6] 31.8 µM | [7] 37.1 µM | [9] 32.5 µM | [10] 36.1 µM | [11] 30 µM | [12] 28.4 µM | [15] 31.4 µM | [16] 23.2 µM | [17] 27.8 µM | [18] 13.1 µM
inactive: [5] | [8] | [14] | [19]

C/C=C\C/C=C/CCCCCCCCOC(C)=O
active: [2] 20 µM | [3] 30.9 µM | [4] 34 µM | [6] 35.1 µM | [7] 30.5 µM | [8] 35.5 µM | [9] 24.7 µM | [10] 32.4 µM | [11] 26.2 µM | [12] 32.1 µM | [13] 20 µM | [16] 24.3 µM | [18] 26.7 µM
inactive: [1] | [5] | [14] | [15] | [17] | [19]

CO[Si](OC)(OC)c1ccccc1
inactive: all assays above
